INS-1E GSIS act – primary screen for activators of insulin secretion dependent on glucose, INS-1E cells, GLuc reporter luminescence; AID 743287; 370,000 tested, 0.61% active; activation, % at 16.6 µM; INS-1E GLuc reporter insulin secretion, 2-3 h;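 active = lowest replicate activation of at least 40%, so every replicate reaches that level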
PGC1a acetyl inh – modulators of PGC1a acetylation; inhibition, % at 15.6 µM; 350,000 tested, 0.17% active; U2OS PGC1a acetylation, AlphaScreen anti-acetyl-lysine; with virally co-expressed GCN5 acetyltransferase; AID 651687;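 active = every replicate shows inhibition of at least 40%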
NSD2 inh – NSD2 (human) methyltransferase inhibition | inhibition, % at 12.5 µM | NSD2 peptide methylation, AlphaScreen, 120 min | AID 743445 | 310,000 tested, 0.54% active | O96028; in the data active = inhibition above about 50%
Env fusion inh – inhibitors of HIV Env-mediated cell fusion; HeLa-JRFL Env/CEM21 cell fusion, luciferase; inhibition, % at 12.3 µM; 360,000 tested, 1.1% active; AID 651610;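 active = mean replicate inhibition score of at least 50 and every replicate individually at or above 50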
AF4-AF9 inh – MLL-AF4/AF9 protein interaction inhibition | P42568 | AlphaScreen, biotin-AF4 peptide binding to FLAG-AF9 | inhibition, % at 10 µM | 350,000 tested, 0.47% active | AID 651704;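 active = every replicate reaching a set inhibition limit, whatever the replicate mean, cut at about 25% in these data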
Alpha artifact – counter-screen for NSD2 inhibitors: AlphaScreen artifacts | shares compounds with NSD2 inh | AC35, µM (titrated, usually from 10 µM) | AlphaScreen artifact counterscreen, preloaded methylated H4 peptide | 1,500 tested, 9.4% active; call rule not given here
Each line names hits and unclear results; the compound was inactive in the other large screens (follow-up assays come after a bar, where shown). Most compounds without a hit are left out; they make up all but 2.1% or so of the library.

CC1CCCN(S(=O)(=O)c2ccc(NC(=O)CN3CCN(C)CC3)cc2)C1 (centres undefined)	NSD2 inh 90 (no result: INS-1E GSIS act, PGC1a acetyl inh, AF4-AF9 inh) | Alpha artifact inactive
CCNC(=O)N(CC)C[C@H]1N[C@@](C)(C(=O)OC)[C@H]2C(=O)N(Cc3ccccc3)C(=O)[C@@H]12	none (no result: NSD2 inh)
CCN(CC)CCCNc1cc(C)c(C#N)c2nc3ccccc3n12	NSD2 inh 122 | Alpha artifact inactive
Cc1ccc(S(=O)(=O)N2CCOCC2)cc1NC(=O)CSc1ccccn1	NSD2 inh 52 | Alpha artifact inactive
COc1cc(CNC(=O)c2cc(-c3cc(C)cc(F)c3)n[nH]2)cc(OC)c1	PGC1a acetyl inh inconclusive
O=C(Nc1ccccc1)Nc1nc(-c2ccc(Cl)cc2)cs1	none (no result: INS-1E GSIS act, Env fusion inh)
CCc1cccc(CC)c1NC(=O)COC(=O)c1cccc(S(=O)(=O)N2CCc3ccccc3C2)c1	none (no result: INS-1E GSIS act, PGC1a acetyl inh)
Cc1ccc(S(=O)(=O)N2CCOCC2)cc1NC(=O)CSc1nccn1C	none (no result: AF4-AF9 inh)
C=CCNc1nc(C(=O)OCC(=O)c2ccc(OC)cc2OC)cs1	none (no result: Env fusion inh)
COc1ccc(-c2nnc(SCC(=O)c3ccc(O)cc3O)o2)cc1	NSD2 inh 81 (no result: PGC1a acetyl inh) | Alpha artifact inactive
Cc1cc2ncn(-c3ncccc3[N+](=O)[O-])c2cc1C	none (no result: PGC1a acetyl inh)
COc1cc(/C=C(/C(=O)O)c2ccc(-c3ccccc3)cc2)cc(OC)c1OC	none
C/C(=N\NC(=S)NC1CCCCC1)c1ccc(Cl)c(Cl)c1	none (no result: PGC1a acetyl inh)
O=C(CSc1nc(-c2ccccc2)c(-c2ccccc2)o1)Nc1nnc(-c2ccccc2)s1	NSD2 inh 76 (no result: INS-1E GSIS act, PGC1a acetyl inh, AF4-AF9 inh) | Alpha artifact inactive
COc1ccc(-c2cccc(NS(=O)(=O)c3cccc([N+](=O)[O-])c3)c2)nn1	none (no result: PGC1a acetyl inh, Env fusion inh)
CC[n+]1ccc(/C=C/c2ccc(N(C)C)cc2)c2ccccc21	NSD2 inh 94, AF4-AF9 inh 73 (no result: PGC1a acetyl inh) | Alpha artifact 8.7µM
CC(=O)N1CCN(c2ccc(S(=O)(=O)NCCN(C(C)C)C(C)C)cc2[N+](=O)[O-])CC1	none (no result: PGC1a acetyl inh, AF4-AF9 inh)
CCCCN(CC)CCNC(=O)c1ccc2c(Cl)c3c(nc2c1)CCC3	NSD2 inh 75 (no result: INS-1E GSIS act) | Alpha artifact inactive
Nc1c(C(=O)NCc2ccc(F)cc2)c2nc3ccccc3nc2n1CCCN1CCOCC1	NSD2 inh 82 (no result: INS-1E GSIS act, AF4-AF9 inh) | Alpha artifact inactive
COc1ccc(NC(=O)c2ccc(F)c(F)c2)c2ccccc12	NSD2 inh 54 | Alpha artifact inactive
COc1ccccc1N(CC(=O)NC(C)(C)C)C(=O)CCC(=O)Nc1ccccn1	none (no result: PGC1a acetyl inh)
CC(C)(C)C1CCC2(CC1)C(Nc1cccc(C(F)(F)F)c1)=NC(=S)N2CC#N (centres undefined)	NSD2 inh 64 (no result: INS-1E GSIS act, AF4-AF9 inh) | Alpha artifact inactive
C[C@H]1CN([C@@H](C)CO)C(=O)c2cc(NC(=O)NC3CCCCC3)ccc2O[C@@H]1CN(C)Cc1ccc(C(=O)O)cc1	none (no result: NSD2 inh, Env fusion inh)
COc1ccc(CCNc2c([N+](=O)[O-])ncn2C)cc1OC	NSD2 inh 61 (no result: INS-1E GSIS act) | Alpha artifact inactive
COc1cc(N)c(C(=O)c2nccc3cc(OC)c(OC)cc23)cc1OC	NSD2 inh 72 | Alpha artifact inactive
CCn1c(C)cc(=S)c2ccccc21	NSD2 inh 104 (no result: AF4-AF9 inh) | Alpha artifact inactive
COc1ccccc1OCC(=O)OCC(=O)NC1CCCCC1	none
CC(C)NC(=O)N(C)C[C@@H]1Oc2c(NC(=O)Nc3ccc(C(F)(F)F)cc3)cccc2C(=O)N([C@H](C)CO)C[C@@H]1C	none (no result: NSD2 inh)
COc1ccccc1N1CCN(C(=S)Nc2ccc(S(=O)(=O)N3CCOCC3)cc2)CC1	none
O=C(NCc1ccco1)c1scc2c1OCCO2	PGC1a acetyl inh inconclusive, NSD2 inh 90 (no result: Env fusion inh, AF4-AF9 inh) | Alpha artifact inactive
COc1cc(Br)c(C(=O)c2nccc3cc(OC)c(OC)cc23)cc1OC	NSD2 inh 99 | Alpha artifact inactive
Cc1nn(-c2ccccc2)c(Cl)c1/C=N/O	none (no result: PGC1a acetyl inh)
COc1ccc(C(OC(=O)c2cccs2)C(=O)NCC2CCCO2)cc1 (centres undefined)	none (no result: INS-1E GSIS act, AF4-AF9 inh)
COc1ccc(OC)c(/C=C2\SC(=S)N(NS(=O)(=O)c3ccc(C)cc3)C2=O)c1	NSD2 inh 52 (no result: PGC1a acetyl inh) | Alpha artifact inactive
CCOC(=O)c1c(C#N)c(SCC(=O)Nc2ccc(OC)cc2)nc2c1CN(CC)CC2	NSD2 inh 70 (no result: INS-1E GSIS act, Env fusion inh, AF4-AF9 inh) | Alpha artifact inactive
Cc1ccc(-c2nnn(CC(=O)N(c3ccccc3)C(C(=O)NC(C)(C)C)c3cccs3)n2)o1 (centres undefined)	none (no result: Env fusion inh, AF4-AF9 inh)
